Measured values reported in PubChem BioAssay AID463173 (ICCB-Longwood Screening Facility, Harvard Medical School, 2010).
The campaign covered roughly 52,000 compounds. About 4,300 (8.3%) were called active. Cut-off read from the data, not from the text of the source: active = survival mostly below about 52% (no sharp cut-off); inactive = mostly above about 56%. The entries come from a sample that favours actives as a whole.

system: DeltatarO mutant; test: S. aureus survival, RN4220 and DeltatarO strains – OD600, teichoic acid synthesis inhibitors, primary screen (AID 463173); conditions: S. aureus RN4220 wild type/DeltatarO growth, OD600, 18 h, hits give low values, screened at 18.75 µg/mL (by protocol)

Row | SMILES | survival
1 | Cc1cc2oc(C(=O)N(Cc3ccc(N(C)C)cc3)CC3CCCO3)c(C)c2cc1Cl (stereo unspecified) | 65% (inactive)
2 | CCOc1ccc(NC(=O)C2CCCN(c3nn4cc(-c5ccc(OC)cc5)nc4s3)C2)cc1 (stereo unspecified) | 113% (inactive)
3 | O=C(CSc1cn(CC(=O)N2CCCCCC2)c2ccccc12)Nc1ccccc1F | 77% (inactive)
4 | Cc1c(C(=O)N2CCCCCC2)c(S(=O)(=O)NCc2ccccc2)c(C)n1C | 77% (inactive)
5 | Cc1nc(C)c(-c2csc(NCc3ccccc3)n2)s1 | 65% (active)
6 | Cc1ccc(CNC(=O)c2nnc(Cc3ccc(Cl)cc3)o2)cc1 | 99% (inactive)
7 | CCOC(=O)c1cc2c(=O)n3ccccc3nc2n(Cc2ccco2)c1=NC(=O)c1cc(C)cc(C)c1 | 29% (active)
8 | CCCC(O)c1nc2ccccc2n1Cc1ccccc1OC (stereo unspecified) | 105% (inactive)
9 | COc1ccc2cc(CN(Cc3nnnn3Cc3ccccc3)C3CCCC3)c(=O)[nH]c2c1 | 96% (inactive)
10 | CCS(=O)(=O)c1nc(S(=O)(=O)c2ccc(C)cc2)c(NCC(C)C)s1 | 95% (inactive)
11 | CC(CCc1ccccc1)NC(=O)CSc1n[nH]c(-c2ccc(F)cc2)n1 (stereo unspecified) | 126% (inactive)
12 | COc1cccc(C(=O)CN2C3=NCCN3c3ccccc32)c1 | 106% (inactive)
13 | Cc1ccc(OCC(=O)N(Cc2ccc(Cl)cc2)Cc2ccco2)cc1C | 58% (inactive)
14 | Cc1ccc(C)c(Cn2c(=O)n(C(C)C)c(=O)c3oc4ccccc4c32)c1 | 51% (active)
15 | CCOC(=O)c1c(NC(=O)C(C)Sc2cn(CCNC(=O)c3ccc(OCC)cc3)c3ccccc23)sc2c1CCC2 (stereo unspecified) | 92% (inactive)
16 | COc1ccc(NC(=O)Cn2c(=O)nc(-c3ccccc3)c3ccccc32)cc1OC | 78% (inactive)
17 | CCCSc1ncc(Cl)c(C(=O)Nc2ccc(S(=O)(=O)N(C)c3ccccc3)cc2)n1 | 54% (inactive)
18 | c1ccc2c(NC3CCCC3)nc(N3CCNCC3)nc2c1 | 26% (inactive)
19 | CCOC(=O)c1ccc(NC(=O)C2Cc3ccccc3CN2S(=O)(=O)c2ccc(Cl)cc2)cc1 (stereo unspecified) | 53% (inactive)
20 | COCCCn1c(-c2ccc(S(=O)(=O)N3CCOCC3)cc2)csc1=Nc1ccccc1 | 52% (active)
21 | CCC(=O)Nc1ccccc1-c1nc2ccccc2n(CC(=O)c2ccc(Br)cc2)c1=O | 29% (active)

Row | SMILES | survival
22 | CN(Cc1ccccc1)c1ccc(-c2nc(-c3ccncc3)no2)cc1[N+](=O)[O-] | 63% (inactive)
23 | Cc1cccc(Cn2c(=O)n(-c3cc(C)cc(C)c3)c(=O)c3oc4ccccc4c32)c1 | 71% (inactive)
24 | Cc1c(C(=O)Nc2ccccc2)sc2nc(-c3cc4ccccc4oc3=O)[nH]c(=O)c12 | 66% (inactive)
25 | CCOC(=O)c1cccc(NC(=O)CCS(=O)(=O)c2ccc3c(c2)CC(=O)N3C)c1 | 102% (inactive)
26 | COc1ccc(NC(=O)c2nnn(Cc3nc(-c4cc(OC)c(OC)c(OC)c4)oc3C)c2C)cc1 | 61% (inactive)
27 | CCN(CC)CCN(C(=O)c1ccco1)c1nc2ccc(Cl)cc2s1 | 66% (inactive)
28 | CCOc1ccc(CN2CCN(S(=O)(=O)c3ccc(Cl)cc3)CC2)cc1 | 27% (active)
29 | Cc1ccc(C(=O)c2sc(Nc3ccccc3F)c(S(=O)(=O)c3ccccc3)c2N)c(C)c1 | 74% (inactive)
30 | Cc1cccc(N2CCN(c3ncnc4onc(C)c34)CC2C)c1 (stereo unspecified) | 77% (inactive)
31 | COc1ccc(-c2nc3ccccc3n3c(-c4ccc(OC)cc4)c4c(=O)n(C)c(=O)n(C)c4c23)cc1 | 84% (inactive)
32 | CCOc1ccc(C2CC(=O)Nc3nc(SCc4ccccc4C)[nH]c(=O)c32)cc1OC (stereo unspecified) | 103% (inactive)
33 | Cc1ccc(-n2c(=O)c3c(c4cc(C)ccc4n3C)n(Cc3ccc(F)cc3)c2=O)cc1 | 116% (inactive)
34 | CC(=O)N1CCOc2cc(S(=O)(=O)NCc3ccccc3Cl)c(Cl)cc21 | 76% (inactive)
35 | OC1CN=C2C=CC=CN2C1 (stereo unspecified) | 89% (inactive)
36 | COc1ccc(-n2cc(C(=O)NCc3ccccc3)c3ccccc3c2=O)cc1 | 61% (inactive)
37 | COc1ccc(-c2nc3ccccc3o2)cc1NC(=O)c1ccc(OCC(C)C)cc1 | 40% (inactive)
38 | O=C1/C(=C\c2cccnc2)SC(=S)N1C1CCS(=O)(=O)C1 (stereo unspecified) | 93% (inactive)
39 | O=C(Nc1ccccc1C(F)(F)F)C1(S(=O)(=O)c2ccc(Cl)cc2)CC1 | 84% (active)
40 | COCc1cc(C)nc2c1C(=O)NC(c1ccc(Br)cc1)N2Cc1ccccc1 (stereo unspecified) | 69% (inactive)
41 | COc1ccccc1C(=O)NCCn1cc(SCC(=O)Nc2ccccc2F)c2ccccc21 | 55% (inactive)
42 | O=C(CN(c1ccc2c(c1)OCCO2)S(=O)(=O)c1ccccc1)NCc1ccco1 | 85% (inactive)

Row | SMILES | survival
43 | Cc1nnc(SCc2cc(=O)c3ccccc3[nH]2)s1 | 125% (inactive)
44 | COc1ccc2c(c1)c1c(c(=O)n(-c3ccc(F)c(Cl)c3)c(=O)n1Cc1ccccc1C)n2C | 83% (inactive)
45 | Cc1ccc(CNC(=O)CCCCCn2c(=O)c3sccc3n(CC(=O)N3CCCCC3C)c2=O)cc1 (stereo unspecified) | 48% (active)
46 | Cc1cc(OCC(=O)N2CCC(c3nc4ccccc4s3)CC2)ccc1Cl | 23% (active)
47 | O=C(CN1C(=O)COc2ccc(S(=O)(=O)N3CCCCC3)cc21)NCCc1ccc(Cl)cc1 | 73% (inactive)
48 | CC(=O)c1ccc(NC(=O)CN(C)S(=O)(=O)c2cc3c(cc2Cl)NC(=O)CO3)cc1 | 72% (inactive)
49 | O=C(CSc1nc2ccccc2o1)Nc1ccc(S(=O)(=O)NC2CCCC2)cc1 | 66% (inactive)
50 | Cc1ccccc1Cn1c(=O)n(-c2ccc(Cl)cc2)c(=O)c2c3c(sc21)CCCC3 | 114% (inactive)
51 | COc1cccc(CNC(=O)c2cc(S(=O)(=O)N3CCCCCC3)cn2C)c1 | 82% (inactive)
52 | COc1cc(Cn2c(=O)oc3ccc(C)cc32)ccc1OCCC(C)C | -1% (active)
53 | COc1ccc(NC(=O)CSC2=Nc3ccccc3C3=NC(CC(=O)NCc4ccc(F)cc4)C(=O)N23)cc1 (stereo unspecified) | 55% (inactive)
54 | Nc1nn(-c2ccccc2)nc1NC=O | 95% (inactive)
55 | COc1cc(OC)c(NS(=O)(=O)c2c(C)nc3sc(C)cn3c2=O)cc1Cl | 65% (inactive)
56 | COC(=O)CC1Oc2ccccc2-n2cc(-c3ccc(C)cc3)nc21 (stereo unspecified) | 64% (inactive)
57 | CCn1c2ccccc2c2cc(CN3CCN(Cc4ccccc4C)CC3)ccc21 | -3% (active)
58 | CC(NC(=O)C1CCN(S(=O)(=O)Cc2ccccc2)CC1)c1ccccc1 (stereo unspecified) | 68% (inactive)
59 | COc1ccccc1CNC(=O)c1cccn1-c1nnc(N2CCCC2)s1 | 92% (inactive)
60 | CCOc1ccccc1NC(=O)C1=C(C)Nc2ncnn2C1c1ccccn1 (stereo unspecified) | 25% (active)
61 | O=C(CSc1nnc2ccc3ccccc3n12)Nc1ccccc1Cl | 76% (inactive)
